# According to the supplement of paper PMC11417369:
# ± gives the standard deviation of the averaged measurements. In all, about 25,000 sequences were measured (“ln(normalized median fluorescence intensity)”: median about 7.9, highest 2% from about 11 on). The entries come from a sample that favours the highest values as a whole.
# System: PfAP2-I AP2 domain 3 (GST-tagged)
# Assay: gcPBM binding intensity (ln(normalized median fluorescence intensity)); higher = stronger DNA binding
# Summary of the method: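 Binding intensity is defined as the maximum Masliner-normalised natural-log median intensity across replicate spots for either probe orientation. It was measured on an Agilent 4 × 180k array of primer-extended double-stranded 36-bp intergenic genomic probes and negative controls, to which GST-tagged P. falciparum DNA-binding domains made in E. coli were applied for 1 h in 1× PBS with 1% milk, 0.2 mg/ml BSA, 0.5% salmon testes DNA and 0.03% Triton X-100. Detection was by Alexa488 anti-GST antibody and scanning at 488 nm.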
row,Sequence,gcPBM binding intensity (ln)
1,AAATAAAATTATAATACATGCATACATACATATATA [TGCATGCA_site69],7.9 ± 0.54
2,TTTATATTTATGTAGGTGCATTTGTTTACAACATAT [GTGCAC_site9511],10.8 ± 0.71
3,AAAAAATTAAAAATCACACATAAATATATATAAAAA [CACACA_site4192],7.53 ± 0.67
4,ACAAAACTCTTTAATTGTACAAATATAATATAAAAA [XGTACX_site5690],7.74 ± 0.63
5,ACATATACAAGACACACACACAACGTTTTAATAAAT [CACACA_site7017],8.12 ± 0.46
6,TTGTTTTTGTTCTTGGGTACTTAAATTATAAATGAT [XGTACX_site113],8.07 ± 0.45
7,AAAAGCACCGTTCGTTGTACACTGAAACACTTTTGT [XGTACX_site199],8.2 ± 0.76
8,TATAAATACTAAAAAAGTACAAAATTTCATAAAAAA [XGTACX_site2709],7.82 ± 0.59
9,CCCGTAAATACAAAAAGTACAAAAGTTCATCTTATA [XGTACX_site1154],7.93 ± 0.99
10,AAAATATAAAATAATGCACACATAAACAAAAAATCA [CACACA_site8382],10.8 ± 0.96
11,TATATATATATGTGCACACATAAAGATATTATTTTT [CACACA_site3733],10.2 ± 0.042
12,AATTTTCCATAGATTGTGCACAAATTTTTATTTTGT,10.9 ± 0.2
13,TTGTACAAAAATAATGCACACTATATCAAGTTTTTT [CACACA_site5898],10.9 ± 0.7
14,TAATAATATAAATATGCACACAAATTATTACCCAAA [CACACA_site8805],8.97 ± 0.47
15,TTTTTTTTTTTTTCAAGTACATATATATATATATAA [XGTACX_site2098],7.99 ± 0.45
16,GAATGTAAATATTAAAGTACACAGAATATATCTTCA [XGTACX_site8149],7.79 ± 0.16
17,ATATATTTTTATGTAGTGCATTTAAATAATAAATGC,10.7 ± 0.55
18,TATTACATACATATCTGTACATATATTAATGCACAA [XGTACX_site3315],11.6 ± 1
19,TAAAACTTAATATAAACACACAAAAATTAATAAATA [CACACA_site4370],7.62 ± 0.44
20,TTTTTTTTCTTTTTTTGTACATAATAATATATAAAT [XGTACX_site6778],7.68 ± 0.35
21,ATTTTTAATGGATAAGTGCATAATATTATGATGCAA,10.9 ± 0.64
22,TGTAGAAATGGGTGCACACACATATAAAATCTATAT [CACACA_site7224],10.4 ± 0.59
23,GAATGAATGATAAATTTTTTTTTCTTTTTTTTTTTG [CACACA_negctrl_site333],7.09 ± 0.59

row,Sequence,gcPBM binding intensity (ln)
1,AAAATTATTTAGTAAGTGCAAAAAAAAAAAAAAAAA,10.1 ± 0.23
2,ACATAAATATATGACACACACACATATTATATATAT [CACACA_site3065],8.36 ± 0.52
3,AGGAGGATGCATATGGCACACATTATGAAACTGTCG [CACACA_site299],9.11 ± 1
4,TATTTTTTTTTATTTTTTTTTATTTTGTTTTTTTAT [TGCATGCA_negctrl_site315],7.32 ± 0.52
5,TATAGTTTTGAAAACAAACACACAAAAAAAAAAAAA [CACACA_site1691],8.07 ± 0.7
6,TATCTTCAAGTATGTACACACTATATATAATAAAAT [CACACA_site5368],8.11 ± 0.13
7,ACATTGCACCCGTGCACACATAGAAAAATAATTCTT [CACACA_site409],11.1
8,ATATTTATAAATTGCACACAAATAATAACATTATAT [CACACA_site5322],8.68 ± 0.13
9,TTTCATAACAAAAAAGTGCAAAATAGCACGAACATT [GTGCAC_site9703],10.66 ± 0.049
10,AATAAAAAAAAATGCACACATATATATATATATATA [CACACA_site2421],9.67 ± 0.52
11,AAATATTATAGCACCACACACTTATTTTATTTATAT [CACACA_site7133],10.8 ± 0.55
12,ATATATTTTATATGTGTGCACTATATATATATATAT,11.4 ± 0.3
13,GAAATATAATTTATTACACACATTTTAAAAAAATTC [CACACA_site1087],7.74 ± 0.18
14,TGTGTATTTATAAATACACACCAAATGTTAATATAT [CACACA_site6904],8.03 ± 0.47
15,TATAATATAATATATGCACACAAATATGTATATATG [CACACA_site8664],8.86 ± 0.085
16,AACATATTGGATTTAGTGCACATATATATCATAATA,11.5 ± 0.29
17,ATTTAATATCACAATATATTTTTTACCCTTATCAGC [CACACA_negctrl_site491],7.59 ± 0.76
18,ATATAAATATAGTGTGCACACACATAATATATATAT [CACACA_site8713],9.49 ± 0.11
19,TTCTTATTTAATGTATCACACACGAGAATAAAAAAT [CACACA_site8992],7.98 ± 0.48
20,TTATATGCACTTTTTGCACACGTATGAATAACAAAA [CACACA_site1811],10.8 ± 0.86
21,ATATATATATTAAAGGTGCACAAATAAATATATACA [GTGCAC_site9532],11.54 ± 0.035
22,TAAAAATTAAAAAGGGTGCAAAAAAAAAAAAAAAAA [GTGCAC_site9733],11 ± 0.61
23,ATAGAAGGCAACTTGGTGCACAAAAAAAAAAATAAT,11.6 ± 0.25
